# Data published in PMC8384837, “Expanding the binding specificity for RNA recognition by a PUF domain”.
# How the values were obtained:
# Assay in all cases: yeast three-hybrid, YBZ-1, SC-Leu-His + 0.5 mM 3-AT, 4 days
# Details in all cases: tags: N-Gal4 AD-HA kept; label: inside an RPR1-promoter hybrid RNA with tandem MS2 sites; ssRNA
# PUM1 PUF domain R1-KNR = PUM1 PUF domain R1-KNR (Homo sapiens, UniProt Q14671 828-1176, S863K;R864N;Q867R)
# In short: (§1)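 The interaction score is the log change in variant frequency from input to selection. Scores were computed in log2 with a pseudocount of 1 for absent variants, using Illumina sequencing of PCR-amplified repeat regions. The input came from four days on SC-Leu and the selection from four days on SC-Leu-His + 0.5 mM 3-AT. The cells were strain YBZ-1 (LexA–MS2 coat fusion, HIS3 reporter) co-expressing Pumilio-1 PUF domain libraries and matching RNA elements from a centromeric plasmid.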
# PUM1 PUF domain R8-KKA = PUM1 PUF domain R8-KKA (Homo sapiens, UniProt Q14671 828-1176, N1122K;Y1123K;Q1126A)
# In short: as §1
# PUM1 PUF domain R6-TWA = target: T1, PUM1 PUF domain R6-TWA (Homo sapiens, UniProt Q14671 828-1176, N1043T;Y1044W;Q1047A)
# T1 sequence: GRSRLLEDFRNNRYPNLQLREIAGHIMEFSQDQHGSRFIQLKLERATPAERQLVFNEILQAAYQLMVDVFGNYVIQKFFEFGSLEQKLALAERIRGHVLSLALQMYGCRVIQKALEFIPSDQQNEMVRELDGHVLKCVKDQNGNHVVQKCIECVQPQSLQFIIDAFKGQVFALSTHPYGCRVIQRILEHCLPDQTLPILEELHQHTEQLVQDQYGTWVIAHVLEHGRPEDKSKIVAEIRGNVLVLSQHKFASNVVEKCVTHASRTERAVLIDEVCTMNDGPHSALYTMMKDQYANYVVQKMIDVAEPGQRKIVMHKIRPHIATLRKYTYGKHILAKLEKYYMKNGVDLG
# In short: as §1
# PUM1 PUF domain R3-GRG = PUM1 PUF domain R3-GRG (Homo sapiens, UniProt Q14671 828-1176, C935G;Q939G)
# In short: as §1
# PUM1 PUF domain R3-LFL = PUM1 PUF domain R3-LFL (Homo sapiens, UniProt Q14671 828-1176, C935L;R936F;Q939L)
# In short: as §1
# PUM1 PUF domain R7-KFR = PUM1 PUF domain R7-KFR (Homo sapiens, UniProt Q14671 828-1176, S1079K;N1080F;E1083R)
# In short: as §1
# PUM1 PUF domain R5-KSK = PUM1 PUF domain R5-KSK (Homo sapiens, UniProt Q14671 828-1176, C1007K;R1008S;Q1011K)
# In short: as §1
sequence,measurement,setting,value
GGCUAGAACUAGUGGAUCCCCCGGCGCCCGGCGGCUCGAGCCCGGGUAAGUGUAAAUGGUCUGCAUGCCGCCGGGCGCCAUGCCUGCAGGUCGACUCUAGAAAACAUG,binding signal,PUM1 PUF domain R1-KNR,3.86 log2 enrichment (interaction score)
GGCUAGAACUAGUGGAUCCCCCGGCGCCCGGCGGCUCGAGCCCGGGUAAGUGUAAAUUGUCUGCAUGCCGCCGGGCGCCAUGCCUGCAGGUCGACUCUAGAAAACAUG,binding signal,PUM1 PUF domain R1-KNR,6.76 log2 enrichment (interaction score)
GGCUAGAACUAGUGGAUCCCCCGGCGCCCGGCGGCUCGAGCCCGGGUAAGCGUAAAUAGUCUGCAUGCCGCCGGGCGCCAUGCCUGCAGGUCGACUCUAGAAAACAUG,binding signal,PUM1 PUF domain R8-KKA,2.4 log2 enrichment (interaction score)
GGCUAGAACUAGUGGAUCCCCCGGCGCCCGGCGGCUCGAGCCCGGGUAAGUGAAAAUAGUCUGCAUGCCGCCGGGCGCCAUGCCUGCAGGUCGACUCUAGAAAACAUG,binding signal,PUM1 PUF domain R6-TWA,4.52 log2 enrichment (interaction score)
GGCUAGAACUAGUGGAUCCCCCGGCGCCCGGCGGCUCGAGCCCGGGUAAGUGUAAGUAGUCUGCAUGCCGCCGGGCGCCAUGCCUGCAGGUCGACUCUAGAAAACAUG,binding signal,PUM1 PUF domain R3-GRG,0.98 log2 enrichment (interaction score)
same,binding signal,PUM1 PUF domain R3-LFL,4.75 log2 enrichment (interaction score)
GGCUAGAACUAGUGGAUCCCCCGGCGCCCGGCGGCUCGAGCCCGGGUAAGUGUAAAUAGUCUGCAUGCCGCCGGGCGCCAUGCCUGCAGGUCGACUCUAGAAAACAUG,binding signal,PUM1 PUF domain R3-GRG,2.99 log2 enrichment (interaction score)
same,binding signal,PUM1 PUF domain R3-LFL,1.59 log2 enrichment (interaction score)
GGCUAGAACUAGUGGAUCCCCCGGCGCCCGGCGGCUCGAGCCCGGGUAAGUCUAAAUAGUCUGCAUGCCGCCGGGCGCCAUGCCUGCAGGUCGACUCUAGAAAACAUG,binding signal,PUM1 PUF domain R7-KFR,5.33 log2 enrichment (interaction score)
GGCUAGAACUAGUGGAUCCCCCGGCGCCCGGCGGCUCGAGCCCGGGUAAGUUUAAAUAGUCUGCAUGCCGCCGGGCGCCAUGCCUGCAGGUCGACUCUAGAAAACAUG,binding signal,PUM1 PUF domain R7-KFR,6.28 log2 enrichment (interaction score)
GGCUAGAACUAGUGGAUCCCCCGGCGCCCGGCGGCUCGAGCCCGGGUAAGUGUCAAUAGUCUGCAUGCCGCCGGGCGCCAUGCCUGCAGGUCGACUCUAGAAAACAUG,binding signal,PUM1 PUF domain R5-KSK,3.19 log2 enrichment (interaction score)
